Measured values published in PubChem BioAssay AID1159580 (chemical genetic matrix, 2015).
Hit rate of the full screen: of about 5,500 compounds, about 2,000 (36%) were called active. About 18% were inconclusive and are not listed. No stated cut-off is given here; in the data, active means normalized growth mostly below about 0.91 (no sharp cut-off); inconclusive means no clear call, values can overlap the other calls; inactive means mostly above about 0.92. This is one part of the list.

Assay: chemical genetic growth profiling, strain panel (AID 1159580);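 further: tested at 20 µM; growth read once vehicle control cultures reached saturation at 30 °C; 1 = growth at the plate median or of vehicle wells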
Conditions: growth OD

Measured: normalized growth

O=C(/C=C/c1ccccc1)c1c(O)cc(O)cc1O
inactive: S. cerevisiae deletion strains, locus YAL013W, strain DEP1, stronger effect = lower value 1.01 | S. cerevisiae deletion strains, locus YBR021W, strain FUR4, stronger effect = lower value 0.995 | S. cerevisiae deletion strains, locus YBR229C, strain ROT2, stronger effect = lower value 1.01 | S. cerevisiae deletion strains, locus YCL029C, strain bik1, stronger effect = lower value 1 | S. cerevisiae deletion strains, locus YDL035C, strain GPR1, stronger effect = lower value 1.02 | S. cerevisiae deletion strains, locus YDL074C, strain BRE1, stronger effect = lower value 1.02 | S. cerevisiae deletion strains, locus YDL101C, strain DUN1, stronger effect = lower value 1.01 | S. cerevisiae deletion strains, locus YDL134C, strain PPH21, stronger effect = lower value 1.02 | S. cerevisiae deletion strains, locus YDL185W, strain tfp1, stronger effect = lower value 1.01 | S. cerevisiae deletion strains, locus YDL192W, strain arf1, stronger effect = lower value 1 | S. cerevisiae deletion strains, locus YDR101C, strain arx1, stronger effect = lower value 0.999 | S. cerevisiae deletion strains, locus YDR150W, strain NUM1, stronger effect = lower value 1.02 | S. cerevisiae deletion strains, locus YDR162C, strain NBP2, stronger effect = lower value 1.04 | S. cerevisiae deletion strains, locus YDR318W, strain mcm21, stronger effect = lower value 0.995 | S. cerevisiae deletion strains, locus YDR388W, stronger effect = lower value 0.997 | S. cerevisiae deletion strains, locus YDR502C, strain sam2, stronger effect = lower value 1 | S. cerevisiae deletion strains, locus YEL061C, strain CIN8, stronger effect = lower value 1.01 | S. cerevisiae deletion strains, locus YER110C, stronger effect = lower value 1.01 | S. cerevisiae deletion strains, locus YER155C, strain BEM2, stronger effect = lower value 1.01 | S. cerevisiae deletion strains, locus YER167W, strain BCK2, stronger effect = lower value 1.01 | S. cerevisiae deletion strains, locus YGL078C, strain dbp3, stronger effect = lower value 1 | S. cerevisiae deletion strains, locus YGL086W, strain mad1, stronger effect = lower value 1 | S. cerevisiae deletion strains, locus YGL248W, strain PDE1, stronger effect = lower value 1.01 | S. cerevisiae deletion strains, locus YGR078C, strain PAC10, stronger effect = lower value 1.03 | S. cerevisiae deletion strains, locus YGR135W, strain pre9, stronger effect = lower value 1 | S. cerevisiae deletion strains, locus YGR229C, strain SMI1, stronger effect = lower value 1.02 | S. cerevisiae deletion strains, locus YGR252W, strain gcn5, stronger effect = lower value 0.972 | S. cerevisiae deletion strains, locus YHR030C, strain SLT2, stronger effect = lower value 1.01 | S. cerevisiae deletion strains, locus YHR079C, strain IRE1 (second series), stronger effect = lower value 0.994 | S. cerevisiae deletion strains, locus YHR094C, strain hxt1, stronger effect = lower value 1 | S. cerevisiae deletion strains, locus YHR129C, strain ARP1, stronger effect = lower value 1.01 | S. cerevisiae deletion strains, locus YHR200W, strain rpn10, stronger effect = lower value 1 | S. cerevisiae deletion strains, locus YIL066C, strain RNR3, stronger effect = lower value 1.02 | S. cerevisiae deletion strains, locus YIL073C, strain SPO22, stronger effect = lower value 1.04 | S. cerevisiae deletion strains, locus YIL125W, strain kgd1, stronger effect = lower value 1 | S. cerevisiae deletion strains, locus YIR030C, strain dcg1, stronger effect = lower value 0.999 | S. cerevisiae deletion strains, locus YJL095W, strain BCK1, stronger effect = lower value 1.01 | S. cerevisiae deletion strains, locus YJL134W, strain LCB3, stronger effect = lower value 1.01 | S. cerevisiae deletion strains, locus YJL168C, strain set2, stronger effect = lower value 0.993 | S. cerevisiae deletion strains, locus YJL187C, strain SWE1 (second series), stronger effect = lower value 1.01 | S. cerevisiae deletion strains, locus YJR043C, strain POL32, stronger effect = lower value 0.998 | S. cerevisiae deletion strains, locus YJR075W, strain HOC1, stronger effect = lower value 1.01 | S. cerevisiae deletion strains, locus YKL009W, strain mrt4, stronger effect = lower value 1.01 | S. cerevisiae deletion strains, locus YKL068W, stronger effect = lower value 1 | S. cerevisiae deletion strains, locus YKL085W, strain MDH1 (second series), stronger effect = lower value 1 | S. cerevisiae deletion strains, locus YKL085W, strain MDH1, stronger effect = lower value 1 | S. cerevisiae deletion strains, locus YKL190W, strain CNB1, stronger effect = lower value 1.01 | S. cerevisiae deletion strains, locus YKR001C, strain vps1, stronger effect = lower value 1.01 | S. cerevisiae deletion strains, locus YLR039C, strain RIC1, stronger effect = lower value 1.04 | S. cerevisiae deletion strains, locus YLR058C, strain SHM2, stronger effect = lower value 1.01 | S. cerevisiae deletion strains, locus YLR102C, strain apc9, stronger effect = lower value 0.998 | S. cerevisiae deletion strains, locus YLR262C, strain YPT6, stronger effect = lower value 1.06 | S. cerevisiae deletion strains, locus YLR268W, strain sec22, stronger effect = lower value 0.989 | S. cerevisiae deletion strains, locus YLR330W, strain CHS5, stronger effect = lower value 1.01 | S. cerevisiae deletion strains, locus YLR342W, strain FKS1 (second series), stronger effect = lower value 1 | S. cerevisiae deletion strains, locus YLR371W, strain rom2, stronger effect = lower value 0.997 | S. cerevisiae deletion strains, locus YLR418C, strain cdc73, stronger effect = lower value 0.992 | S. cerevisiae deletion strains, locus YML016C, strain PPZ1, stronger effect = lower value 1.01 | S. cerevisiae deletion strains, locus YML032C, strain rad52, stronger effect = lower value 1 | S. cerevisiae deletion strains, locus YML124C, strain tub3, stronger effect = lower value 1.01 | S. cerevisiae deletion strains, locus YMR078C, strain ctf18, stronger effect = lower value 1 | S. cerevisiae deletion strains, locus YMR223W, strain ubp8, stronger effect = lower value 0.995 | S. cerevisiae deletion strains, locus YMR263W, strain SAP30, stronger effect = lower value 1.02 | S. cerevisiae deletion strains, locus YMR307W, strain GAS1, stronger effect = lower value 0.915 | S. cerevisiae deletion strains, locus YNL067W, strain RPL9B, stronger effect = lower value 1.01 | S. cerevisiae deletion strains, locus YNL128W, strain TEP1, stronger effect = lower value 1.02 | S. cerevisiae deletion strains, locus YNL153C, strain GIM3, stronger effect = lower value 1.03 | S. cerevisiae deletion strains, locus YNL233W, strain BNI4, stronger effect = lower value 1.02 | S. cerevisiae deletion strains, locus YNL250W, strain rad50, stronger effect = lower value 1.01 | S. cerevisiae deletion strains, locus YNL271C, strain bni1, stronger effect = lower value 1 | S. cerevisiae deletion strains, locus YNL298W, strain CLA4, stronger effect = lower value 1.01 | S. cerevisiae deletion strains, locus YNL307C, strain MCK1, stronger effect = lower value 1.01 | S. cerevisiae deletion strains, locus YNL322C, strain KRE1, stronger effect = lower value 1.01 | S. cerevisiae deletion strains, locus YNR052C, strain pop2, stronger effect = lower value 0.998 | S. cerevisiae deletion strains, locus YOL006C, strain TOP1, stronger effect = lower value 1.05 | S. cerevisiae deletion strains, locus YOL012C, strain htz1 0.787 | S. cerevisiae deletion strains, locus YOL147C, strain pex11, stronger effect = lower value 1.01 | S. cerevisiae deletion strains, locus YOR061W, strain CKA2, stronger effect = lower value 1.01 | S. cerevisiae deletion strains, locus YOR069W, strain VPS5, stronger effect = lower value 1.01 | S. cerevisiae deletion strains, locus YOR136W, strain idh2, stronger effect = lower value 0.995 | S. cerevisiae deletion strains, locus YOR144C, strain elg1, stronger effect = lower value 1 | S. cerevisiae deletion strains, locus YOR184W, strain ser1, stronger effect = lower value 1.01 | S. cerevisiae deletion strains, locus YOR316C, strain cot1, stronger effect = lower value 0.996 | S. cerevisiae deletion strains, locus YPL055C, strain LGE1, stronger effect = lower value 1.05 | S. cerevisiae deletion strains, locus YPL241C, strain CIN2, stronger effect = lower value 1.01 | S. cerevisiae deletion strains, locus YPR119W, strain clb2, stronger effect = lower value 0.997 | S. cerevisiae deletion strains, locus YPR141C, strain kar3, stronger effect = lower value 1.01 | S. cerevisiae deletion strains, locus YPR163C, strain tif3, stronger effect = lower value 1 | S. cerevisiae deletion strains, locus YPR167C, strain met16, stronger effect = lower value 0.998 | S. cerevisiae deletion strains, strain wtn01, stronger effect = lower value 1.01 | S. cerevisiae strains, strain wild type, stronger effect = lower value 1.01
